Columns and labels:
Settings in all cases: concentration: 1 μM, replicates: in singlicate; n = 1
SRPK1 = test system: SRPK1
SRPK2 = test system: SRPK2
SRPK3 = test system: SRPK3
STK16 = test system: STK16
STK33 = test system: STK33
STK35 = test system: STK35
STK36 = test system: STK36
STK39 = test system: STK39
SYK = test system: SYK
SgK110 = test system: SgK110
TAK1 = test system: T1, TAK1
T1 construct: gene MAP3K7

TAOK1 = test system: TAOK1
TAOK2 = test system: TAOK2
TAOK3 = test system: TAOK3
TBK1 = test system: TBK1
TEC = test system: TEC
TESK1 = test system: TESK1
TGFBR2 = test system: TGFBR2
TIE1 = test system: TIE1
TGFBR1 = test system: TGFBR1
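Further: KINOMEscan kinase panel screen.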

SMILES | %Inh (SRPK1) | %Inh (SRPK2) | %Inh (SRPK3) | %Inh (STK16) | %Inh (STK33) | %Inh (STK35) | %Inh (STK36) | %Inh (STK39) | %Inh (SYK) | %Inh (SgK110) | %Inh (TAK1) | %Inh (TAOK1) | %Inh (TAOK2) | %Inh (TAOK3) | %Inh (TBK1) | %Inh (TEC) | %Inh (TESK1) | %Inh (TGFBR2) | %Inh (TIE1) | %Inh (TGFBR1)
Cc1cccc(-c2nc(Nc3ccc4c(cnn4C)c3)c3ccccc3n2)n1 [GW876731] | 0% | 0% | 0% | 5% | 0% | 0% | 2% | 33% | 24% | 6% | 23% | 12% | 0% | 0% | 0% | 0% | 6% | 0% | 0% | 
Cc1nnc(-c2ccc(C)c(-c3ccc(C(=O)O)cc3)c2)o1 [GW608005] | 35% | 0% | 7% | 0% | 0% | 0% | 0% | 1% | 0% | 0% | 0% | 0% | 0% | 2% | 2% | 0% | 0% | 0% | 15% | 0%
COc1cc(Nc2nccc(N3CCC(NC(=O)C(C)c4ccc(Cl)cc4)C3)n2)cc(OC)c1OC (centres unmarked) [GSK1379757] | 26% | 3% | 52% | 39% | 0% | 0% | 0% | 0% | 20% | 0% | 0% | 0% | 0% | 0% | 14% | 0% | 27% | 0% | 10% | 0%
COC(=O)c1c(-c2ccccc2)c2cc(C)ccc2c(=O)n1Cc1ccccc1 | 0% | 0% | 0% | 19% | 0% | 0% | 1% | 0% | 0% | 12% | 0% | 0% | 0% | 0% | 0% | 1% | 0% | 0% | 0% | 0%
Cn1c(=O)c(F)c(Nc2ccc(I)cc2F)c2c(=O)n(OC[C@H](O)CO)cnc21 | 15% | 13% | 7% | 14% | 0% | 0% | 9% | 32% | 20% | 0% | 0% | 0% | 27% | 0% | 52% | 30% | 31% | 13% | 0% | 20%
CCC(=O)c1c(-c2ccccc2)c2cc(Cl)ccc2c(=O)n1Cc1ccc(C(=O)O)cc1 | 0% | 10% | 0% | 0% | 0% | 0% | 0% | 23% | 0% | 49% | 0% | 0% | 0% | 0% | 0% | 10% | 6% | 0% | 0% | 11%
COc1cc(Nc2nccc(N3CCC(NC(=O)C4COc5ccccc5O4)C3)n2)cc(OC)c1OC (centres unmarked) [GSK1379761] | 65% | 70% | 0% | 70% | 4% | 13% | 40% | 0% | 44% | 0% | 7% | 11% | 0% | 5% | 0% | 0% | 33% | 0% | 17% | 12%
OCCCNc1nccc(-c2c(-c3cccc(C(F)(F)F)c3)nn3cc(C(F)(F)F)ccc23)n1 [GW630813] | 7% | 2% | 0% | 8% | 0% | 0% | 55% | 0% | 0% | 0% | 0% | 0% | 0% | 0% | 10% | 0% | 11% | 0% | 0% | 0%
COc1ccc(-c2cc3c(C)nc(N)nc3n([C@H]3CC[C@H](OCCO)CC3)c2=O)cn1 | 0% | 0% | 0% | 0% | 0% | 8% | 0% | 0% | 1% | 25% | 19% | 0% | 0% | 0% | 6% | 0% | 6% | 3% | 0% | 0%
O=C1NC(=O)C(c2ccccc2)=C1Nc1cccc(O)c1 [SB-390534] | 20% | 7% | 0% | 0% | 4% | 2% | 0% | 4% | 6% | 0% | 0% | 30% | 22% | 18% | 14% | 0% | 13% | 0% | 22% | 6%
COc1cc(Nc2ccnc3ccc(C(F)(F)F)cc23)cc(OC)c1OC [GW577382] | 0% | 0% | 0% | 0% | 15% | 0% | 0% | 16% | 37% | 0% | 0% | 0% | 0% | 0% | 4% | 0% | 52% | 9% | 0% | 8%
CCC(=O)c1c(-c2ccccc2)c2cc(Cl)ccc2c(=O)n1Cc1cc(S(C)(=O)=O)n(CC(F)F)n1 | 0% | 2% | 0% | 0% | 0% | 0% | 0% | 0% | 0% | 31% | 0% | 8% | 11% | 0% | 24% | 0% | 11% | 0% | 0% | 7%
Cl.NS(=O)(=O)c1cccc(Nc2cc(-c3ccc(F)cc3)n[nH]2)c1 [GW824645] | 0% | 0% | 2% | 18% | 0% | 0% | 0% | 0% | 3% | 0% | 0% | 0% | 36% | 13% | 35% | 0% | 6% | 1% | 0% | 23%
Cc1nnc(-c2ccc3ncn(-c4ccc(S(C)=O)cc4)c3c2)o1 (centres unmarked) | 0% | 0% | 0% | 29% | 0% | 0% | 22% | 0% | 0% | 2% | 3% | 100% | 0% | 96.2% | 19% | 1% | 8% | 38% | 0% | 0%
Nc1n[nH]c2nnc(-c3ccccc3)c(-c3ccccc3)c12 [GW554060] | 0% | 0% | 9% | 25% | 0% | 0% | 0% | 35% | 0% | 0% | 0% | 0% | 0% | 0% | 8% | 0% | 2% | 0% | 8% | 12%
